Assay results: PubChem BioAssay (NCATS)
Results filed as inconclusive are left out. Calls of active or inactive are those of the source. Calls come from the whole dose curve; as a rule, active = well fitted curve in the direction sought with a large enough effect; inconclusive = small, poorly fitted or top-dose-only effect, or another doubt; inactive = no such curve, though single readings can be large; an effect the other way counts as inactive or inconclusive.

How the values were obtained:
[1] = qHTS of pediatric cancer cell lines to identify multiple opportunities for drug repurposing: Confirmatory screen for control Hh wild type fibroblast cells (AID 1347121);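 note: plate controls were DMSO for no effect and bortezomib for full effect; nearly all actives have a fitted effect of over 70% in size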
How it was run: (§1)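 Viability after 48 h compound treatment at 37C, 500-1,000 cells/well, read as ATP luminescence with CellTiter-Glo. Primary screens used 11-point (MIPE, 0.78 nM-46 µM) or 8-point (NPC, 0.59 nM-46 µM) final concentrations; follow-up screens used 11-point dilutions.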

[2] = qHTS of pediatric cancer cell lines to identify multiple opportunities for drug repurposing: Confirmatory screen for U-2 OS cells (AID 1347122); note: nearly all actives have a fitted effect of over 65% in size; note: potency is the fitted concentration of half-maximal effect
How it was run: as §1

[3] = qHTS of pediatric cancer cell lines to identify multiple opportunities for drug repurposing: Confirmatory screen for Rh41 cells (AID 1347123);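 note: 48 h compound exposure; nearly all actives have a fitted effect of over 60% in size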; note: potency is the fitted concentration of half-maximal effect
How it was run: as §1

[4] = qHTS of pediatric cancer cell lines to identify multiple opportunities for drug repurposing: Confirmatory screen for RD cells (AID 1347124);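 note: cells exposed to compound for 48 h before viability readout; % is set by controls: 0 for no effect and ±100 for the full control effect; nearly all actives have a fitted effect of over 65% in size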
How it was run: as §1

[5] = qHTS of pediatric cancer cell lines to identify multiple opportunities for drug repurposing: Confirmatory screen for Rh18 cells (AID 1347125); note: nearly all actives have a fitted effect of over 55% in size; note: potency is the fitted concentration of half-maximal effect
How it was run: as §1

[6] = qHTS of pediatric cancer cell lines to identify multiple opportunities for drug repurposing: Confirmatory screen for Rh30 cells (AID 1347126); note: nearly all actives have a fitted effect of over 55% in size; note: potency is the fitted concentration of half-maximal effect
How it was run: as §1

[7] = qHTS of pediatric cancer cell lines to identify multiple opportunities for drug repurposing: Confirmatory screen for Saos-2 cells (AID 1347127); note: nearly all actives have a fitted effect of over 60% in size; note: potency is the fitted concentration of half-maximal effect
How it was run: as §1

[8] = qHTS of pediatric cancer cell lines to identify multiple opportunities for drug repurposing: Confirmatory screen for OHS-50 cells (AID 1347128);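 note: compound exposure lasted 48 h at 37 degrees C; nearly all actives have a fitted effect of over 55% in size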; note: potency is the fitted concentration of half-maximal effect
How it was run: as §1

[9] = qHTS of pediatric cancer cell lines to identify multiple opportunities for drug repurposing: Confirmatory screen for SK-N-SH cells (AID 1347129);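 note: cells exposed to compound for 48 h before viability read; nearly all actives have a fitted effect of over 60% in size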; note: potency is the fitted concentration of half-maximal effect
How it was run: as §1

[10] = test system: Zika virus NS2B-NS3 protease; experiment: Primary screen GU AMC qHTS for Zika virus inhibitors (AID 1347154); note: nearly all actives have a fitted effect of over 70% in size; note: potency is the fitted concentration of half-maximal effect;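 for activity change, negative = inhibition: 0% = no-inhibitor control and -100% = no-enzyme control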
How it was run: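 Unlinked Zika NS2B hydrophilic domain–NS3 protease complex at 25 nM in 10 mM Tris-HCl pH 8.0, 0.01% Tween 20, with an AMC peptide substrate. Fluorescence change (340/450 nm) over 15 min at room temperature, normalized to controls, fitted to 4-parameter Hill.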

[11] = test system: Zika virus NS2B-NS3 protease (linked construct); experiment: Confirmatory screen NINDS AMC qHTS for Zika virus inhibitors (AID 1347152); conditions: Purified linked NS2B-NS3, AMC substrate fluorescence; note: potency is the fitted concentration of half-maximal effect; nearly all actives have a fitted effect of over 70% in size
How it was run: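 In this dose-response qHTS, AMC release from 10 microM Bz-Nle-KRR-AMC by 1 nM linked protease is measured over 15 minutes (about 20% conversion) at pH 8.0. Percent inhibition is fitted to a 4-parameter Hill curve.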

[12] = qHTS of pediatric cancer cell lines to identify multiple opportunities for drug repurposing: Confirmatory screen for TC32 cells (AID 1347118);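 note: cells exposed to compound for 48 h before the read; nearly all actives have a fitted effect of over 65% in size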; note: potency is the fitted concentration of half-maximal effect
How it was run: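 Luminescent ATP read-out (CellTiter-Glo) of metabolically active TC32 cells after 48 h exposure. Concentration-response curves came from 11-point (MIPE, 0.78 nM–46 µM) or 8-point (NPC, 0.59 nM–46 µM) primary titrations; follow-up used 11 points.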

[13] = qHTS of pediatric cancer cell lines to identify multiple opportunities for drug repurposing: Confirmatory screen for MG 63 (6-TG R) cells (AID 1347119);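 note: plate controls were DMSO neutral control for no effect and bortezomib for full effect; nearly all actives have a fitted effect of over 55% in size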
How it was run: as §1

[14] = biological target: N-terminal Xaa-Pro-Lys N-methyltransferase 1 (Homo sapiens) (UniProt Q9BV86); experiment: qHTS Assay for Inhibitors of N-terminal methyltransferase 1 (NTMT1): LOPAC validation of the NTMT1 SAHH-coupled ThioGlo3 Assay (AID 1347143);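 note: SAH from peptide methylation measured as thiol fluorescence via SAHH coupling and ThioGlo3; % is set by controls: 0 for no effect and ±100 for the full control effect; nearly all actives have a fitted effect of over 70% in size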
How it was run: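 Recombinant human NTMT1 (125nM) was pre-incubated 1 min at room temperature with compounds over a concentration range, then a mix of 100uM SAM, 10uM SAHH and 15uM ThioGlo3 (concentrations in added reagent) was added. ThioGlo3 fluorescence (ex 340/em 450nm) after 30 min was normalized to the initial reading.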

[15] = test system: Zika virus NS2B-NS3 protease (unlinked); experiment: Optimization of GU AMC qHTS for Zika virus inhibitors: Unlinked NS2B-NS3 protease assay (AID 1347151);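 note: series mostly up to about 52 µM; 0% = no-inhibitor control and -100% = no-enzyme control; nearly all actives have a fitted effect of over 80% in size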
How it was run: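 Percent inhibition is derived from the 15-min change in AMC fluorescence, normalized against no-inhibitor and no-enzyme controls, then fitted to a 4-parameter Hill curve. Aprotinin was the intraplate control.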

[16] = test system: Zika virus NS2B-NS3 protease (unlinked complex); experiment: Primary screen GU Rhodamine qHTS for Zika virus inhibitors: Unlinked NS2B-NS3 protease assay (AID 1347159); note: % is set by controls: 0 for no effect and ±100 for the full control effect; nearly all actives have a fitted effect of over 60% in size
How it was run: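 Percent inhibition derives from the 15-min fluorescence change (ex 480, em 540 nm), normalized to no-enzyme and no-inhibitor wells. Reactions contained 25 nM NS2B-NS3 complex and 1.5 microM substrate in 10 mM Tris-HCl pH 8.0.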

Furin (Homo sapiens) = Furin (Homo sapiens) (UniProt P09958); experiment: Furin counterscreen qHTS for Zika virus inhibitors (AID 1347149); note: nearly all actives have a fitted effect of over 70% in size; note: potency is the fitted concentration of half-maximal effect;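 for activity change, negative = inhibition: purified recombinant full-length human furin enzyme at 5 nM; fluorescence gain from furin cutting a BOC-RVRR-AMC peptide substrate over 15 min; top concentration of the series differs between compounds; plate controls were no-inhibitor control for no effect and no-enzyme control for full effect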
How it was run: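 Fluorogenic cleavage of BOC-RVRR-AMC (2 microM final, Km ~15 µM) was monitored (ex 340, em 450 nm) at 37C after 15 min RT preincubation of 5 nM furin with compounds in HEPES pH 7.0 buffer with CaCl2 and Triton X-100. Percent inhibition was fitted to a 4-parameter Hill curve.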

[17] = Confirmatory screen GU Rhodamine qHTS for Zika virus inhibitors qHTS (AID 1347157); conditions: purified enzyme assay, Rhodamine110 substrate fluorescence, 15 min
How it was run: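 Buffer 10 mM Tris-HCl pH 8.0, 0.01% Tween 20. Unlinked protease 25 nM; compound preincubation 15 min, RT, protected from light. Substrate Rhod110, 1.5 microM; ~15% conversion in 15 min.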

[18] = test system: Zika virus NS2B-NS3 protease (unlinked complex); experiment: Confirmatory screen GU AMC qHTS for Zika virus inhibitors (AID 1347153); conditions: Recombinant NS2B-NS3 protease, AMC substrate fluorescence
How it was run: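 Compounds were preincubated 15 min at room temperature with 25 nM noncovalent NS2B-NS3 protease at pH 8.0; AMC substrate added at 10 microM and 15-min fluorescence gain (340/450 nm) converted to percent inhibition, fitted 4-parameter.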

[19] = ZIKV-mCherry secondary qHTS for Zika virus inhibitors (AID 1347158); conditions: Vero cells, ZIKV-mCherry infection imaging, 48-72 h; note: potency is the fitted concentration of half-maximal effect
How it was run: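 Vero cells, 5,000/well, plated overnight at 37 °C, then compound added and infected with recombinant ZIKV-mCherry at MOI 1 for 48-72 h. PFA-fixed, Hoechst nuclear stain, high-content imaging; cells with mCherry intensity above 450 RFU scored infected, reported as percent infection.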

Furin (Homo sapiens), sequence (P09958 whole entry, looked up): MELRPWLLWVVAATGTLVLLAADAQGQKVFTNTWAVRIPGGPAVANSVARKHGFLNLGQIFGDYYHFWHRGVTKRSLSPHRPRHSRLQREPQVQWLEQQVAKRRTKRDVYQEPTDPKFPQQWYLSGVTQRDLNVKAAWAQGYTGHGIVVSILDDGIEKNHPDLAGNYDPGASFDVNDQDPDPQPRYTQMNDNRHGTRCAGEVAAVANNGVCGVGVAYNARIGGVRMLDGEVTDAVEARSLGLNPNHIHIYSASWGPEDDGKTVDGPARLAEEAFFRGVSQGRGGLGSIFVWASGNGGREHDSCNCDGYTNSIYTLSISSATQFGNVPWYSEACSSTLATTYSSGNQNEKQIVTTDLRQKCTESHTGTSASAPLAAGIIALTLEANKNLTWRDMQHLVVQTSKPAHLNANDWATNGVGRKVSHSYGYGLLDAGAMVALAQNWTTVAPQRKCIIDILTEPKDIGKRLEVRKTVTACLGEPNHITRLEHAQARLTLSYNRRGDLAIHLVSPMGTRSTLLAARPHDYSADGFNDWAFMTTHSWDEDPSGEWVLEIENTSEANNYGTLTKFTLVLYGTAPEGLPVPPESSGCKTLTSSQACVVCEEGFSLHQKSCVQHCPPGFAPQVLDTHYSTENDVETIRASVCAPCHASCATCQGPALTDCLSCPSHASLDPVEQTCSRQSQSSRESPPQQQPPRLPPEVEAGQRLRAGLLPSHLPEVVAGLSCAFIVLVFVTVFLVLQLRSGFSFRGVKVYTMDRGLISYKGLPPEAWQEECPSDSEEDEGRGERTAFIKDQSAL
N-terminal Xaa-Pro-Lys N-methyltransferase 1 (Homo sapiens), sequence (Q9BV86 whole entry, looked up): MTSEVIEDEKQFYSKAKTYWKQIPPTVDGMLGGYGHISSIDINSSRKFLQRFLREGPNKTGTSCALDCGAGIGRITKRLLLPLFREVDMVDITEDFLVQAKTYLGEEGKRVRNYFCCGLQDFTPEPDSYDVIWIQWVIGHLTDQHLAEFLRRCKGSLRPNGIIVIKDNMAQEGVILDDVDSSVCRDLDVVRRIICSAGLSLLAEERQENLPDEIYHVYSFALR

O=C(N/N=C/c1ccc([N+](=O)[O-])o1)c1cc([N+](=O)[O-])cc([N+](=O)[O-])c1O
inactive: outcome [1] | Potency [2] | Potency [3] | outcome [4] | Potency [5] | Potency [6] | Potency [7] | Potency [8] | Potency [9] | Potency [10]

C[C@]12CCC(=O)C=C1CC[C@@H]1[C@@H]2CC[C@@]2(C)[C@H]1CC[C@]2(C)O
active: Potency [3] 18.5 µM
inactive: outcome [1] | outcome [4] | Potency [5] | Potency [6] | Potency [7] | Potency [8] | Potency [9] | Potency [10]

C[C@]12CC[C@@H]3c4ccc(OC(=O)N(CCCl)CCCl)cc4CC[C@H]3[C@@H]1CC[C@@H]2O
active: Potency [11] 21.5 µM | Potency [10] 15.8 µM

CC1(C)C(C=C(Cl)Cl)C1C(=O)OC(C#N)c1cccc(Oc2ccccc2)c1 (stereo not given)
inactive: Potency [10]

C[C@](O)(CS(=O)(=O)c1ccc(F)cc1)C(=O)Nc1ccc(C#N)c(C(F)(F)F)c1
inactive: Potency [12] | outcome [13] | outcome [1] | Potency [2] | outcome [4] | Potency [5] | Potency [6] | Potency [7] | Potency [8] | Potency [9] | Potency [10]

CCCN(CCC)C(=O)Cc1c(-c2ccc(Cl)cc2)nc2ccc(Cl)cn12
active: Potency [3] 18.5 µM | Potency [6] 7.37 µM
inactive: outcome [13] | outcome [1] | outcome [4] | Potency [5] | Potency [7] | Potency [8] | Potency [9]

O=C(CCCN1CCC2(CC1)C(=O)NCN2c1ccccc1)c1ccc(F)cc1
inactive: outcome [14]

O=P1(N(CCCl)CCCl)NCCCO1 (stereo not given)
inactive: Potency [12] | outcome [13] | outcome [1] | Potency [2] | Potency [3] | outcome [4] | Potency [5] | Potency [6] | Potency [7] | Potency [8] | Potency [9] | outcome [15] | Potency [10]

CC(C)N(CCC(C(N)=O)(c1ccccc1)c1ccccn1)C(C)C (stereo not given)
inactive: outcome [14] | outcome [15] | Potency [10] | outcome [16]

O=C1OC(c2ccc(O)c(S(=O)(=O)O)c2)(c2ccc(O)c(S(=O)(=O)O)c2)c2c(Br)c(Br)c(Br)c(Br)c21
active: Potency [17] 3.16 µM
inactive: Potency (Furin (Homo sapiens))

NCCc1ccc(O)cc1
inactive: outcome [14] | outcome [15] | Potency [10]

CNC(C)(C)Cc1ccccc1
inactive: Potency [10]

CCC1(c2ccc(N)cc2)CCC(=O)NC1=O (stereo not given)
inactive: outcome [14] | outcome [15] | Potency [10]

Nc1ccc([As](=O)(O)O)cc1
inactive: Potency [10]

O=c1[nH]oc2c1CCNC2
inactive: outcome [14] | outcome [15] | Potency [10]

CN1C(=O)CCS(=O)(=O)C1c1ccc(Cl)cc1 (stereo not given)
inactive: outcome [14] | outcome [15] | Potency [10]

c1ccc2c(c1)sc1ccccc12
inactive: Potency [10]

CCCCCN(C)CCC(O)(P(=O)(O)O)P(=O)(O)O
inactive: outcome [14] | outcome [15]

O=c1oc2ccccc2c(O)c1Cc1c(O)c2ccccc2oc1=O
inactive: Potency (Furin (Homo sapiens)) | Potency [10]

O=C(Nc1ccc(Br)cc1)c1cc(Br)cc(Br)c1O
active: Potency (Furin (Homo sapiens)) 27.1 µM | Potency [11] 19.2 µM | Potency [18] 21.5 µM | Potency [10] 35.5 µM | Potency [19] 8.91 µM

CC(C)c1cccc(C(C)C)c1O
inactive: outcome [14] | outcome [15] | Potency [10]

O=C(O)CCCc1ccc(N(CCCl)CCCl)cc1
inactive: Potency [2] | Potency [3] | outcome [4] | Potency [5] | Potency [6] | Potency [8] | Potency [9] | Potency [10]

COc1cccc2c1C(=O)c1c(O)c3c(c(O)c1C2=O)C[C@@](O)(C(=O)CO)CC3OC1CC(N2CCOC(OC)C2)C(O)C(C)O1 (stereo not given in full)
active: Potency [12] 0.0059 µM | Potency [2] 0.0737 µM | Potency [3] 0.0369 µM | Potency [5] 0.0522 µM | Potency [6] 0.0465 µM | Potency [8] 0.0233 µM | Potency [9] 0.0235 µM
inactive: outcome [1] | Potency [10]

C=C(C)[C@H]1CN[C@H](C(=O)O)[C@H]1CC(=O)O
inactive: outcome [14] | outcome [15] | Potency [10]

COC1CC(=C(c2cccs2)c2cccs2)C[N+](C)(C)C1 (stereo not given)
inactive: Potency [10]

COc1ccc2c(c1OC)C(=O)O[C@H]2[C@@H]1c2cc3c(cc2CCN1C)OCO3
inactive: outcome [14] | Potency [10]

CC(C)(C)c1ccc(O)cc1
inactive: Potency [10]

CC(C)(C)NCC(O)c1cc(Cl)c(N)c(C(F)(F)F)c1 (stereo not given)
inactive: Potency [10]

CCOP(=S)(OCC)Oc1ccc2c(C)c(Cl)c(=O)oc2c1
inactive: outcome [13] | Potency [2] | Potency [3] | outcome [4] | Potency [5] | Potency [6] | Potency [7] | Potency [8] | Potency [9] | Potency [10]

Cc1ncsc1CCCl
inactive: outcome [15] | Potency [10]

COP(=S)(OC)Oc1ccc(SC)c(C)c1
inactive: Potency [10]

CC(C)(C)NCC(O)c1ccccc1Cl (stereo not given)
inactive: outcome [14] | outcome [15] | Potency [10]

C#C[C@]1(O)CC[C@H]2[C@@H]3CCC4=CC(=O)CC[C@]4(C)[C@H]3CC[C@@]21C
inactive: Potency [10]

O=c1c(C2CC(c3ccc(-c4ccc(Br)cc4)cc3)Cc3ccccc32)c(O)sc2ccccc12 (stereo not given)
active: Potency [11] 19.2 µM | Potency [18] 12.1 µM

COc1cc(CC(C)N)cc(OC)c1OC (stereo not given)
inactive: Potency [10]

CC(NC(C)(C)C)C(=O)c1cccc(Cl)c1 (stereo not given)
inactive: outcome [13] | outcome [1] | Potency [5] | Potency [9] | outcome [14] | outcome [15] | Potency [10] | outcome [16]
active: Potency [12] 2.93 µM | Potency [2] 4.14 µM | Potency [3] 4.65 µM | Potency [7] 18.5 µM

COC(=O)C(Cl)C(=O)OC
inactive: Potency [10]

CC(=O)OCC1=C(C(=O)O)N2C(=O)[C@@H](N)[C@H]2SC1
active: Potency [17] 22.1 µM
inactive: outcome [16]

C=CCN1C[C@H](C)N([C@H](c2ccc(C(=O)N(CC)CC)cc2)c2cccc(OC)c2)C[C@H]1C
inactive: activity change, negative = inhibition [16] -8.84% [at 19.1 µM]
